HepG2 tox – counter-screen for TGF-b inhibitors: cytotoxicity in HepG2 cells; Potency, µM (doses to about 46.1 µM), without a hit: top-dose activity change, negative = cytotoxicity, usual class: cytotoxic; 410,000 compounds, 0.76% hits; HepG2 CAGA-GFP viability, ATP luminescence, 18 h; also: potency is read from the fitted curve at half-maximal effect
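HepG2 CAGA-GFP cells (1000/well, DMEM with 1% FBS) received compound, then TGF-beta at 500 pg/mL final, and were incubated 18 hours at 37 degrees C. Viability was read by CellTiter-Glo luminescence. Media-only wells were set as complete cell-killing and DMSO as no toxicity.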
IL-1B inflam inh – inflammasome signaling inhibition, IL-1 beta readout; THP-1 LPS/ATP IL-1B secretion, AlphaLISA, 16 h; active compounds read low; activity change, % at 57.5 µM; 360,000 compounds, 4.7% hits; in the data active = activity change below about -50%; inconclusive = mostly about -30% to -49%; also: % is scaled to controls: 0 for no effect and ±100 for the full control effect
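Secreted IL-1B measured by AlphaLISA bead assay after 16 h compound exposure of THP-1 cells; compounds (final up to 57.5 uM) added 1 h before LPS (250 ng/mL) and ATP (1.25 mM) stimulation; lower signal means less secretion.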
TDP1 cell CPT – DT40-hTDP1 cell growth loss with CPT; chicken DT40 Tdp1-/-;hTDP1 cells + 20 nM CPT, ATP luminescence, 48 h; Potency, µM (top dose mostly 46.2 µM), without a hit: at the highest dose activity change, negative = growth inhibition, hits mostly inhibitors; 420,000 compounds, 12% hits; AID 686979; also: potency is read from the fitted curve at half-maximal effect; % is scaled to controls: 0 for no effect and ±100 for the full control effect; nearly all actives have a fitted effect of over 55% in size
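Chicken DT40 Tdp1-/- cells complemented with human TDP1, 400 cells/well, exposed to compounds plus 20 nM camptothecin for at least 48 h at 37 C; viability read as ATP content by CellTiter-Glo luminescence.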
TDP1 cell noCPT – qHTS for Inhibitors of human tyrosyl-DNA phosphodiesterase 1 (TDP1): qHTS in cells in absence of CPT; AID 686978, 2013; DT40 Tdp1-/- hTDP1 cells, no CPT, ATP luminescence, 48 h; 420,000 compounds, 15% hits; Potency, µM (top dose mostly 46.2 µM), for inactives: at the highest dose activity change, negative = growth inhibition, most hits filed as inhibitors; also: potency is read from the fitted curve at half-maximal effect; % is scaled to controls: 0 for no effect and ±100 for the full control effect; nearly all actives have a fitted effect of over 55% in size
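DT40 Tdp1-/-;hTDP1 cells, no CPT (DMSO vehicle only), 400 cells/well; compounds pin-transferred; ≥48 hr, 37 °C; CellTiter-Glo 30 min RT dark, luminescence read.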
TGFb SMAD3 inh – blocks TGF-b signaling; HepG2 CAGA-GFP TGF-b/SMAD3 reporter, GFP fluorescence, 18 h; TGF-beta stimulated, 500 pg/mL final; Potency, µM (highest dose often 46.1 µM), inactives show top-dose activity, negative = inhibition, most hits filed as inhibitors; 410,000 compounds, 1.2% hits; also: potency is read from the fitted curve at half-maximal effect; % is scaled to controls: 0 for no effect and ±100 for the full control effect; nearly all actives have a fitted effect of over 65% in size
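TGF-beta reporter screen: HEPG2 CAGA-GFP, 1% FBS, 500 pg/mL TGF-beta final, 18 h; per-cell GFP summed per well; curves fitted and categorized by class.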
TDP1 block – blocks human tyrosyl-DNA phosphodiesterase 1. recombinant TDP1, AlphaScreen DNA substrate cleavage. Potency, µM (doses to about 130 µM), without a hit: top-dose activity change, negative = inhibition, hits mostly inhibitors. 350,000 compounds, 0.28% hits; also: potency is read from the fitted curve at half-maximal effect; % is scaled to controls: 0 for no effect and ±100 for the full control effect; nearly all actives have a fitted effect of over 40% in size
Target sequence (Q9NUW8 whole entry, looked up): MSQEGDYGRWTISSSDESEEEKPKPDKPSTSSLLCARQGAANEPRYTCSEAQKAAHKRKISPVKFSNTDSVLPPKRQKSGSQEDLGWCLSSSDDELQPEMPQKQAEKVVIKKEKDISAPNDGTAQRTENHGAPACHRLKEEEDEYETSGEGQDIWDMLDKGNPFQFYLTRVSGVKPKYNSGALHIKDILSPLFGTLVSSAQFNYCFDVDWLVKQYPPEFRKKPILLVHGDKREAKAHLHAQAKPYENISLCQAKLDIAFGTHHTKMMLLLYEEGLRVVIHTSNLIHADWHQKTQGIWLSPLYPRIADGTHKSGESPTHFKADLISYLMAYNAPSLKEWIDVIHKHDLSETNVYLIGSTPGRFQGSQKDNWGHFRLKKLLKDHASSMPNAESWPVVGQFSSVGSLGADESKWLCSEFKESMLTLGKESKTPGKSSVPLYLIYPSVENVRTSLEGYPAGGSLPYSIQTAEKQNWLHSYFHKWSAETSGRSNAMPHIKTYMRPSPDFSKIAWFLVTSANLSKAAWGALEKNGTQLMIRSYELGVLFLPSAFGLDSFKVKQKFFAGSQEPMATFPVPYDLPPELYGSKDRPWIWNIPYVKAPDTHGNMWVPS
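Enzyme-compound mixtures sat 15 min at room temperature, followed by a 5 min reaction with 15 nM final substrate and 10 min with AlphaScreen beads. Recombinant human Tdp1 was used at 1 nM final.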
* marks the source's active call; other numbers are inactive results; ? = inconclusive; . = no result shown; [ ] = another dose, or the depositor's remark. Shown are actives, neighbours in structure and some others; about 18% of the full set was active somewhere. Unless noted, calls follow the shape of the dose curve; as a rule, active = well fitted curve in the direction sought with a large enough effect; inconclusive = small, poorly fitted or top-dose-only effect, or another doubt; inactive = no such curve, though single readings can be large; an effect the other way counts as inactive or inconclusive.

SMILES	HepG2 tox	IL-1B inflam inh	TDP1 cell CPT	TDP1 cell noCPT	TGFb SMAD3 inh	TDP1 block
COc1cccc2cc(-c3ccnc(=S)[nH]3)oc12	.	.	.	.	.	1%
COc1ccc(-c2cc(=O)oc3cc(OC(=O)C4CCCCC4)c(Cl)cc23)cc1	3%	5	23µM*	?	-1%	5%
CCOc1cc(N2CCOCC2)c(OCC)cc1NC(=O)CN1CCSC1=O	14%	-12	-29%	-20%	20%	-15%[56.1 µM]
CC(NC(=O)C(=O)N1CCOCC1)C(c1cccs1)N1CCN(c2ccc(F)cc2)CC1 (centres undefined)	4%	1	-13%	-9%	-1%	7%
CCOc1ccc(C(=O)c2ccc(OC)c(O)c2O)cc1	.	.	21µM*	?	.	10%[56.1 µM]
Cc1cccc(N2CCN(C(=O)c3cccc(S(=O)(=O)N4CCCCC4)c3)CC2)c1C	-2%	17	?	?	-6%	1%
Cc1ccc(C2=Nc3ccccc3N(CC(=O)NCc3ccccc3Cl)C(=O)C2)cc1C	-26%	.	?	21µM*	?	5%
C=CCNCCCOc1ccc(Cl)cc1C(C)(C)C	-66%	-85*	?	?	?	-11%
O=[N+]([O-])c1ccc(S(=O)Cc2ccccc2)c([N+](=O)[O-])c1 (centres undefined)	-115%	-101*	0.46µM*	0.58µM*	7.9µM*	.
CC(C)Cn1c(=O)c2ccccc2n2c(CCC(=O)Nc3ccc(F)c(F)c3)nnc12	-2%	.	?	?	-13%	-1%
Cc1ccccc1C(=O)NCc1ccc2c(c1)CCN2C(=O)c1ccccc1	-11%	.	13µM*	10µM*	?	1%
O=C(Nc1ccccc1NC(=O)c1c(F)c(F)c(F)c(F)c1F)c1c(F)c(F)c(F)c(F)c1F	-24%	-108*	-7%	-23%	-11%	0%
Cn1c(NC(=O)C[n+]2cc(-c3ccc(Cl)cc3)n3c2CCC3)cc(=O)n(C)c1=O	-2%	10	-26%	?	-1%	5%
Cc1cccc(C)c1-n1ncc(C(=O)NCCN2CCN(C)CC2)c1C1CCN(C(=O)OC(C)(C)C)CC1	-2%	.	?	?	13%	2%
COc1ccc(CCN(C(=O)c2ccco2)C(C(=O)NC2CCCC2)c2ccncc2)cc1OC (centres undefined)	1%	-15	-14%	-18%	1%	-1%
O=C(Nc1cccc(C(F)(F)F)c1)C1Cc2c(-c3ccccc3)ccnc2O1 (centres undefined)	-28%	-3	?	26µM*	?	.
O=C(CCc1ccccc1)N1CCCC(Nc2ccc(F)cc2)C1 (centres undefined)	-1%	0	-10%	2%	-11%	5%[56.1 µM]
CN(CC(=O)Nc1cccc(Cl)c1)S(=O)(=O)c1ccc2[nH]c3c(c2c1)CCCC3	-40%	.	?	23µM*	?	7%
COc1cc(/C=C/C(=O)O)cc(S(=O)(=O)Nc2ccc3c(c2)CCC3)c1OC	-27%	-16	-9%	-28%	-1%	9%
N#C/C(=C\C=C\c1ccccc1)C(=O)NCc1cccnc1	-4%	-89*	26µM*	29µM*	?	1%
O=C(Nc1ccc(NC(=O)c2cc3ccccc3o2)cc1)c1ccco1	-1%	1	?	?	23%	.
O=C1CC(c2ccccc2)c2c(n3ncnc3[nH]c2=O)N1 (centres undefined)	12%	.	-2%	3%	24%	5%
CCOC(=O)C1CCN(C(=O)CCCn2nc(C)c3c(C)n(-c4ccc(C)cc4)nc3c2=O)CC1	-11%	?	?	-17%	5%	3%
c1ccc(CN2CCN(CCOCCOc3ccc4c(c3)CCC4)CC2)cc1	-45%	-60*	?	23µM*	0%	0%

Source: PubChem BioAssay (National Center for Advancing Translational Sciences (NCATS))
